The source of these data is PubChem BioAssay.

A short description of assay [1]: small molecules captured by biotinylated probe aFSTL3 – biochemical, small-molecule microarray, fluorescence 635/667, stem cell growth factor project, primary screen (AID 1064).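 Further: measures binding of the biotinylated anti-FSTL3 antibody to printed compounds.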 Conditions: higher = more signal.
Assay [2] is described as follows: binders from COS7 lysate, DM2A8 probe, primary screen, torsin A project, cell lysate, small-molecule microarray, fluorescence 635/667 (AID 1065). Conditions: higher = more signal, COS7 lysate expressing mutant human TOR1A.
The nature of assay [3]: small molecules captured by biotinylated probe aFGF2 – biochemical, small-molecule microarray, fluorescence 635/667, stem cell growth factor project, primary screen (AID 1067).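 Further: measures binding of biotinylated aFGF2 protein to printed compounds on slides; z-score merges feature fluorescence and signal-to-noise across triplicate slides.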 Conditions: higher = more signal.
A short description of assay [4]: small molecules captured by biotinylated probe aFGF10 – biochemical, small-molecule microarray, fluorescence 635/667, stem cell growth factor project, primary screen (AID 1071).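 Further: score merges 667 nm spot intensity and signal to noise from triplicate slides.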 Conditions: higher = more signal.
In assay [5] the target is Neurogenic locus notch homolog protein 2 (Homo sapiens) (UniProt Q04721). As to the kind of experiment: small molecules binding Notch2 protein – biochemical, small-molecule microarray, 635 nm fluorescence, stem cell growth factors, primary screen (AID 1073). The conditions noted are these: higher = more signal.
Assay [6] deals with Pro-neuregulin-1, membrane-bound isoform (Homo sapiens) (UniProt Q02297). The assay can be described thus: small molecules binding neuregulin-1 protein – biochemical, small-molecule microarray, fluorescence 635/667, psychiatric disease protein project, primary screen (AID 1075).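 Further: score combines 667 nm spot fluorescence with signal to noise.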 The conditions noted are these: NRG1 binding, 635 nm fluorescence, higher = more signal.
Assay [7] concerns Neuregulin-1 EGF-like domain. The assay can be described thus: small molecules binding NRG1 EGF domain – biochemical, small-molecule microarray, 635 nm fluorescence, primary screen (AID 1081).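 Further: binding of the protein to compounds printed on small-molecule microarray slides.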 Conditions: higher = more signal.
Assay [8] can be described thus: FRG1 expression reporter modulators in myotubes – cell-based, C2C12 myotubes, firefly/Renilla luciferase, luminescence, FRG1 inhibition for FSHD, primary screen (AID 1084). Conditions: FRG1 promoter luciferase, higher = more signal, called active from +8 up or from −8 down.
Assay [9] in a line: small molecules captured by biotinylated probe aFST – biochemical, small-molecule microarray, fluorescence 635/667, stem cell growth factor project, primary screen (AID 1086).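 Further: score merges 667 nm fluorescence with signal-to-noise of each printed compound spot.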 Conditions: higher = more signal.
Assay [10] in a line: binders of probe aHhip on microarray, primary screen, stem cell growth factor project, biochemical, small-molecule microarray, fluorescence 635/667 (AID 1087).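 Further: score merges spot fluorescence at 667nm with spot signal to noise ratio.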 The conditions noted are these: higher = more signal.
For assay [11], the system named is PRMT1 (protein arginine N-methyltransferase 1). The assay can be described thus: small molecules binding arginine methyltransferase PRMT1 – biochemical, small-molecule microarray, 635 nm fluorescence, primary screen (AID 1088).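 Further: binding of Prmt1 protein to compounds spotted on small-molecule microarray slides.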 Conditions: higher = more signal.
Assay [12] is described as follows: growth effects on S. cerevisiae YJM789 – YJM789 clinical isolate, OD600, 24 h, basal, primary screen (AID 1089).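 Further: growth of clinical yeast isolate S. cerevisiae YJM 789 seeded 1000 cells per well; test concentration not given here.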 The conditions noted are these: higher = more signal, called active from +8 up or from −8 down.
A short description of assay [13]: S. pombe growth modifiers, basal conditions – strain 972, OD600, 24 h, no modulator, primary screen (AID 1090).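 Further: basal condition with compound alone and no growth modifier present; test concentration not given here.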 The conditions noted are these: S. pombe 972 growth, higher = more signal, called active from +8 up or from −8 down.
Assay [14] in a line: budding yeast growth modifiers under rapamycin – strain BY4716, OD600, 96 h, primary screen (AID 1091). Further: test concentration not given here. Conditions: S. cerevisiae BY4716 + rapamycin, higher = more signal, called active from +8 up or from −8 down.
Assay [15] concerns the target Torsin-1A-interacting protein 2 (Homo sapiens) (UniProt Q8NFQ8). As to the kind of experiment: small molecules binding lysate-expressed LULL1 – cell lysate, human LULL1 lysate, 635/667 nm fluorescence, primary screen (AID 1092).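 Further: score merges per-feature 667 nm fluorescence with signal-to-noise.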 The conditions noted are these: small-molecule microarray, hLULL1 lysate binding, 635 nm fluorescence; higher = more signal.
Assay [16] can be described thus: optical density change of DRC41 E. coli – strain DRC41, OD650, 24 h, E. coli filamentation project, primary screen (AID 1093).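 Further: MC1000 strain lacking acrAB efflux and sulA so SOS filamentation is blocked; test concentration not given here.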 The conditions noted are these: E. coli DRC41 growth, higher = more signal, called active from +8 up or from −8 down.
A short description of assay [17]: probe aLefty2 binding to arrayed compounds – biochemical, biotinylated probe, 635/667 nm fluorescence, primary screen (AID 1094).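 Further: score merges spot fluorescence near 667 nm with spot signal-to-noise ratio.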 The conditions noted are these: small-molecule microarray, higher = more signal.
For assay [18], the system named is Noggin (protein binding on small-molecule microarray). The assay can be described thus: small molecules binding Noggin protein – biochemical, 635/667 nm fluorescence, primary screen (AID 1095).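 Further: score merges 667 nm feature fluorescence with signal to noise over triplicate slides.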 The conditions noted are these: 635 nm fluorescence, higher = more signal.
Assay [19] deals with Neurogenic locus notch homolog protein 3 (Homo sapiens) (UniProt Q9UM47). As to the kind of experiment: small molecules binding NOTCH3 protein – biochemical, 635/667 nm fluorescence, primary screen (AID 1096). The conditions noted are these: small-molecule microarray, 635 nm fluorescence, higher = more signal.
A short description of assay [20]: probe aEGFR binding to arrayed compounds – biochemical, biotinylated probe, 635/667 nm fluorescence, primary screen (AID 1097).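 Further: probe is a biotinylated anti-EGFR antibody binding compounds printed on slides; score combines fluorescence near 667 nm and signal to noise of each spot.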 Conditions: small-molecule microarray, higher = more signal.

Calls of active or inactive are those of the source.

Sequence of Torsin-1A-interacting protein 2 (Homo sapiens) (Q8NFQ8 whole entry, looked up): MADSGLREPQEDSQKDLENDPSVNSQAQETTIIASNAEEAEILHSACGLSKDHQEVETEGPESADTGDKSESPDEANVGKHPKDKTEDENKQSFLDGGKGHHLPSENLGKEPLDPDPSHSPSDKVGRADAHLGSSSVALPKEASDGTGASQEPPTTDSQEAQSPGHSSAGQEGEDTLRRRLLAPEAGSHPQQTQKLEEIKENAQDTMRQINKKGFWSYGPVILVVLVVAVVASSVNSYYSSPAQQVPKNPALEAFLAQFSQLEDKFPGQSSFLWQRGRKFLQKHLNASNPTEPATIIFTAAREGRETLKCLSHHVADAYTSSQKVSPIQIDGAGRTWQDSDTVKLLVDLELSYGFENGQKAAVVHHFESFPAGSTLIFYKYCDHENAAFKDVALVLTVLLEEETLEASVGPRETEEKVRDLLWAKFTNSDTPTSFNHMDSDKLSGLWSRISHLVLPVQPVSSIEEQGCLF
Sequence of Pro-neuregulin-1, membrane-bound isoform (Homo sapiens) (Q02297 whole entry, looked up, the tested form may be a part, canonical isoform): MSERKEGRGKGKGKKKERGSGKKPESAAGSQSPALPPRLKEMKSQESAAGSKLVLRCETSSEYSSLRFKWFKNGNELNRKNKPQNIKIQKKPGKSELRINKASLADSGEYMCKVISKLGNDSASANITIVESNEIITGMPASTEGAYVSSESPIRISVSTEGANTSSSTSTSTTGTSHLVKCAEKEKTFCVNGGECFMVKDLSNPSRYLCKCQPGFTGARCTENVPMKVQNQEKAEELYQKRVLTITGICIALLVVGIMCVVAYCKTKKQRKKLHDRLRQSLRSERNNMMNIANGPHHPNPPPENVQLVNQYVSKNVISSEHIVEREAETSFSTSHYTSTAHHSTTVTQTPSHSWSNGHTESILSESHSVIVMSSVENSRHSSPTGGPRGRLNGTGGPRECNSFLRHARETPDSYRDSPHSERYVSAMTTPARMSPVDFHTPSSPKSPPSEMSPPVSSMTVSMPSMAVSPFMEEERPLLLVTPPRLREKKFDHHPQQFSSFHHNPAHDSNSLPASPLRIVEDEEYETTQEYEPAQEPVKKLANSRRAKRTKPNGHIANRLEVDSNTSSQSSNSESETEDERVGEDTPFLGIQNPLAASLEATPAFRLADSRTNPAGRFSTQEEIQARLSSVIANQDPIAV
Sequence of Neurogenic locus notch homolog protein 2 (Homo sapiens) (Q04721 whole entry, looked up, canonical isoform): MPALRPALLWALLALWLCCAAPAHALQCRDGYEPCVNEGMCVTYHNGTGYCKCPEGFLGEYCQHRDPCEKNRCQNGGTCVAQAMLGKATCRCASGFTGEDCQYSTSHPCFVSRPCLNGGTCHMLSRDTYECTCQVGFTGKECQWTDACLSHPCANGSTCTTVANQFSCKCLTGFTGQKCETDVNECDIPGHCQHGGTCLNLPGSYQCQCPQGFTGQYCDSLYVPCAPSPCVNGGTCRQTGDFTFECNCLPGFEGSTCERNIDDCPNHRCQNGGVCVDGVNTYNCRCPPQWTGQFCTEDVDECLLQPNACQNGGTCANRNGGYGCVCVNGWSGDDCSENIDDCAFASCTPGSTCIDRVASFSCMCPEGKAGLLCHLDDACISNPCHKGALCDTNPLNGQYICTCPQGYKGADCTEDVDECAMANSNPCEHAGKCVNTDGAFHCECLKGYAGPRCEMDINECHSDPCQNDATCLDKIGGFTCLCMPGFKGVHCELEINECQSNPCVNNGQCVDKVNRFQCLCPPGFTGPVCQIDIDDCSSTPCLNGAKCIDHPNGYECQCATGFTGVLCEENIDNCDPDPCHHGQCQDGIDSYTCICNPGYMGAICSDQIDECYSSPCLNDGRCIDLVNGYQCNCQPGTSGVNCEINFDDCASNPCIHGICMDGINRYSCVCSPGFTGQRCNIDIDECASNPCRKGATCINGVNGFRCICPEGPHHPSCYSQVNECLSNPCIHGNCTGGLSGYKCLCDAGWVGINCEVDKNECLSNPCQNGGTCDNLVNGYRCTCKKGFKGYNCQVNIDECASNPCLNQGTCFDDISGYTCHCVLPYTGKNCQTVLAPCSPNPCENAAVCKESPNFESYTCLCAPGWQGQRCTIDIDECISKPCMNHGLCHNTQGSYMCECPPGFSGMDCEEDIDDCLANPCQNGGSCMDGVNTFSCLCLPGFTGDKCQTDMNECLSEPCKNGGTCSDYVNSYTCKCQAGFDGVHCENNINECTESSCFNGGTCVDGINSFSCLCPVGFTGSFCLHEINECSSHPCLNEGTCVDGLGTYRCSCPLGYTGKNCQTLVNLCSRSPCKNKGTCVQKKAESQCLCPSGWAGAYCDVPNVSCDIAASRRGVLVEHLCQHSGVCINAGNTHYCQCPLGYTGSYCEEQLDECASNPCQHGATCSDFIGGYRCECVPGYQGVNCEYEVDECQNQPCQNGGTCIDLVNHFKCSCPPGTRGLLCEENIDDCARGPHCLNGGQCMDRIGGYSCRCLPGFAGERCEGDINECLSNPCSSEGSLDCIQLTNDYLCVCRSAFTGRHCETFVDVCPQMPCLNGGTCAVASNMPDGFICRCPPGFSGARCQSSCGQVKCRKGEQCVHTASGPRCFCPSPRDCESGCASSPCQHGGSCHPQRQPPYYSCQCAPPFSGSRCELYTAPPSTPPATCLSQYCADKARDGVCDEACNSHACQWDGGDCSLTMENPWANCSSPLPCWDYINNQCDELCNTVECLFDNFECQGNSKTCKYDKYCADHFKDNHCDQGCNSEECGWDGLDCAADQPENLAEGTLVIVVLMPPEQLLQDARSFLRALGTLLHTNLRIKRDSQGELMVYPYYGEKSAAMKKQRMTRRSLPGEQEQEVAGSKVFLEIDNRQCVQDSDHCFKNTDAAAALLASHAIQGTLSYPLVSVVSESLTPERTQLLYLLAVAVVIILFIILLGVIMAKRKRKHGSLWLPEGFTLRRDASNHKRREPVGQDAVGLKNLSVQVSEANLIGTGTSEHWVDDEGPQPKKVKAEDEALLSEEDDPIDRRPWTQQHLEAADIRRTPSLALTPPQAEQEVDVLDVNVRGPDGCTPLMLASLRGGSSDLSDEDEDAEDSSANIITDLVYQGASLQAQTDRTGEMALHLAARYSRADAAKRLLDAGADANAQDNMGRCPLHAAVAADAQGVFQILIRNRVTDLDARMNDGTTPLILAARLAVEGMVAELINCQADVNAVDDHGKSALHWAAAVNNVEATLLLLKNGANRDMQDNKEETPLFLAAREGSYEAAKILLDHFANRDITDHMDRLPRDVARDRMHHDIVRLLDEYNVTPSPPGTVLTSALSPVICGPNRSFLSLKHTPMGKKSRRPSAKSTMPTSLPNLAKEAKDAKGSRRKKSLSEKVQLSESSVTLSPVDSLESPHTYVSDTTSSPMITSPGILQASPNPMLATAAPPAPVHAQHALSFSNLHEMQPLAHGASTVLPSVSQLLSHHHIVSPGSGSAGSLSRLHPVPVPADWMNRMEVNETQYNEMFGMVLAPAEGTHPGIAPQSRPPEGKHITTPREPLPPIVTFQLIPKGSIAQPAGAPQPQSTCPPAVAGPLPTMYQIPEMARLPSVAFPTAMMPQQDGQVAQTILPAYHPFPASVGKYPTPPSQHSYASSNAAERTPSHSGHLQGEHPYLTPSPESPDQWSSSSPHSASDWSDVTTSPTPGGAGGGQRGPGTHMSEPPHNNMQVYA

Take `COCC(=C=CC[C@@H](O)c1ccc(OCCO)cc1)C[C@@H](O)COCc1ccccc1`: the composite z-score in assay [1] is 0.158; in assay [2], -0.187; in assay [3], -0.015; in assay [4], 0.734; in assay [5], 0.726; in assay [6], 1.11. In addition, the composite z-score turned out to be 1.07 in assay [7]; 0.543 in assay [9]; 0.111 in assay [10]; 1.55 in assay [11]; 3.16 in [15]; 0.0282 in [17]. Also, the values for the composite z-score in [18], in assay [19] and in [20] were 1.43, 0.964 and 0.049, respectively. Moreover, the z-score in [8] is -1.1 (inactive); in assay [12] it was -1.31 (inactive); in assay [13], -0.979 (inactive); in assay [14] it was -0.474 (inactive); in assay [16], 1.55 (inactive).

For the compound `CC(C)CNC(=O)[C@@H]1c2ccccc2C(=O)N(CC23CC4CC(CC(C4)C2)C3)[C@H]1c1ccc(CO)cc1`, the composite z-score is -0.146 in [1]; 0.0614 in assay [2]; -0.0056 in assay [3]; 0.205 in assay [4]; 0.632 in assay [5]; 0.792 in [6]. The composite z-score in assay [7] is 0.99; in [9], 0.507; in assay [10] it was -0.115; in [11], 0.797; in [15], 2.69; in [17] it was -0.121. Further, the composite z-score in [18] is 0.264; in [19], 0.953; in [20], -0.146. The z-score in assay [8] is -1.49 (inactive); in [12], -0.998 (inactive); in [13], -1.88 (inactive); in [14], -0.243 (inactive); in assay [16], -0.109 (inactive).

For `CCCC=C(CCC)[C@@H](NS(=O)(=O)c1ccc(Cl)cc1)c1ccccc1`, the composite z-score was 0.329 in [1]; -0.558 in [2]; 0.106 in [3]; -0.243 in [4]; 0.191 in [5]; -0.223 in [6]. In addition, the composite z-score in assay [7] is -0.358; in assay [9], -0.0037; in assay [10], 0.0251; in assay [11], 0.61; in [15], 1.1; in assay [17], -0.0916. Moreover, the composite z-score in assay [18] is -0.135; in [19] it was -0.682; in assay [20], -0.125. Besides, the z-score in assay [8] is 0.909 (inactive); in assay [12] it was 0.286 (inactive); in assay [13], 0.319 (inactive); in assay [14], 1.61 (inactive); in assay [16], -0.829 (inactive).

For `CC(C)C(=C=CC[C@@H](O)c1cccc(OCCO)c1)CCO`, the composite z-score in [1] was -0.226; in [2], 0.17; in [3], -0.085; in assay [4], 0.742; in assay [5], 0.271; in assay [6] it was -0.163. Besides, the composite z-score in [7] was 0.364; in [9] it was 0.321; in [10] it was 0.0505; in assay [11], -0.102; in assay [15], 1.07; in [17], -0.0003. The results for the composite z-score in assay [18], in assay [19] and in [20] were 0.305, 0.454 and 0.0241, respectively. The z-score is -0.202 (inactive) in [8]; 0.493 (inactive) in assay [12]; -0.0344 (inactive) in assay [13]; -0.0595 (inactive) in assay [14]; 0.739 (inactive) in [16].

With `O=C1O[C@H](c2ccccc2)[C@H](c2ccccc2)N2[C@H]1[C@@H](C(=O)NC[C@H](O)c1ccccc1)[C@]1(C(=O)Nc3ccc(C#CCCO)cc31)[C@H]2c1ccccc1OCCO`, the composite z-score in [1] is -0.211; in [2], 0.307; in assay [3] it was -0.141; in [4] it was 0.453; in [5], 0.253; in [6], 1.25. The composite z-score was 1.34 in assay [7]; 0.152 in [9]; 0.0505 in assay [10]; 1.54 in assay [11]; 2.22 in assay [15]; -0.0499 in assay [17]. Besides, the composite z-score in assay [18] was 0.795; in assay [19] it was 0.325; in [20], -0.139. Moreover, the z-score is -0.0302 (inactive) in [8]; 1.14 (inactive) in assay [12]; -2.23 (inactive) in assay [13]; 3.41 (inactive) in [14]; 1.19 (inactive) in assay [16].
